Records with an inconclusive call do not appear. Unless noted, calls follow the shape of the dose curve; as a rule, active = well fitted curve in either direction with a large enough effect (not every such curve was filed as active); inconclusive = small, poorly fitted or top-dose-only effect, or another doubt; inactive = flat fitted curve, though single readings scatter.
What was measured:
[1] = AP1 Signaling Pathway (AID 357); conditions: ME-180 AP-1-bla reporter, EGF-induced, beta-lactamase ratio, 5 h; at 17.2 µM (top of the series) unless noted;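 also: ME-180 reporter cells stimulated with EGF at its EC50 level; % is scaled to controls: 0 for no effect and ±100 for the full control effect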
Summary of the method: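 Modulation of EGF-driven AP-1 transcription was assessed with a beta-lactamase reporter in ME-180 cells. Compound and EC50 EGF were co-incubated 5 hours at 37 °C before 2.5-hour CCF4 loading at room temperature and dual-emission reading.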

[2] = NFAT Signaling Pathway (AID 444); conditions: Jurkat NFAT-bla M1, carbachol, beta-lactamase ratio, 5 h; at 17.2 µM (top of the series) unless noted;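 also: carbachol stimulus at about its EC50 of 1 µM final; % is scaled to controls: 0 for no effect and ±100 for the full control effect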
Summary of the method: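 Read-out: CCF4 FRET ratio (460 nm/530 nm) after 1 h RT dye loading, used for %activity and AC50 from titration series. Cells: Jurkat NFAT-β-lactamase/M1 line, treated with compound plus 1 uM carbachol for 5 h, 37 °C.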

[3] = Stat Signaling Pathway (AID 446); conditions: ME-180 (cervical carcinoma) SIE beta-lactamase reporter, IL-6 stimulated, 5 h; at 17.2 µM (top of the series) unless noted;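 also: ME-180 cervical cancer cells given 40 pM IL-6 alongside compound; SIE-controlled beta-lactamase reporter measured as 460/530 nm FRET emission ratio; % is scaled to controls: 0 for no effect and ±100 for the full control effect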
Summary of the method: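 Normalization used AC90 stimulation (300 pM IL-6) and AC90 inhibition (125 nM pan-JAK inhibitor at 40 pM IL-6). The underlying signal is SIE-driven beta-lactamase in ME-180 cells after 5 h IL-6 exposure with compound.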

[4] = target: Glucocorticoid receptor (Homo sapiens) (UniProt P04150); assay: GR-GFP Redistribution (AID 450;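 active = compounds whose dose series gives a full or clear partial fitted curve of increased nuclear translocation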; also: potency is read from the fitted curve at half-maximal effect)
Chain of Glucocorticoid receptor (Homo sapiens) (P04150 whole entry, looked up): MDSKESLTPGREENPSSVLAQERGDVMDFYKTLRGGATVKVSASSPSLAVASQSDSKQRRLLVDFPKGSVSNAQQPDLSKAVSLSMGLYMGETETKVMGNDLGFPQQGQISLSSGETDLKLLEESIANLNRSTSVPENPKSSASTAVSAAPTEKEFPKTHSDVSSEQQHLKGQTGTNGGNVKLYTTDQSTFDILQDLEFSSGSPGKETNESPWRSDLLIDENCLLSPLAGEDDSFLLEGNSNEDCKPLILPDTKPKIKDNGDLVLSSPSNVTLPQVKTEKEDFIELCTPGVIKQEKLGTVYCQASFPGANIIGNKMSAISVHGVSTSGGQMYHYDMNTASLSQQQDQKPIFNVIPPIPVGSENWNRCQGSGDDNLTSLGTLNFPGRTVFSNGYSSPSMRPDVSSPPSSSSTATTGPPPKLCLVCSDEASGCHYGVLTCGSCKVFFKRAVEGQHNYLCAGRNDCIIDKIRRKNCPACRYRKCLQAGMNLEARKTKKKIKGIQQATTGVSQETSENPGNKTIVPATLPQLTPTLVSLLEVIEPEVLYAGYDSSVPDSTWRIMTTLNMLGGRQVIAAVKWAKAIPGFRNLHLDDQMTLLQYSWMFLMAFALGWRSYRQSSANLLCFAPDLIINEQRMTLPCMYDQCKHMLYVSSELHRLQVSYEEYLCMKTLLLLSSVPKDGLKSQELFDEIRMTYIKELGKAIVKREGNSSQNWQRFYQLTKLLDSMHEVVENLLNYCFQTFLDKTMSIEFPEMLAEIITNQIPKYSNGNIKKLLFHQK

COC(=O)CC1=NC(=O)CS1
inactive: activity change, negative = inhibition [1] 17.8% | activity change, negative = inhibition [2] -3.72% | activity, negative = inhibition [3] 12.3% | Potency [4] > 20.6 µM

Cc1c(/C(O)=C2\C(=O)C(=O)N(CCN(C)C)C2c2cccs2)cnn1-c1ccccc1 (stereo not drawn)
inactive: activity change, negative = inhibition [1] 6.26% | activity change, negative = inhibition [2] -10.6% | activity, negative = inhibition [3] -3.53% | Potency [4] > 20.6 µM

Cc1cc(C)n(C(=O)CNC(=O)CCc2ccccc2)n1
inactive: activity change, negative = inhibition [1] 8.64% | activity change, negative = inhibition [2] 9.94% | activity, negative = inhibition [3] 2.58% | Potency [4] > 20.6 µM

CC(C)c1nc2n[nH]c(N)c2c2c1CCCC2
inactive: activity change, negative = inhibition [1] -8.5% | activity change, negative = inhibition [2] 6.42% | activity, negative = inhibition [3] -2.14% | Potency [4] > 20.6 µM

CCCCC1(C(=O)OCC)CC(CN2CCOCC2)OC1=O (stereo not drawn)
inactive: activity change, negative = inhibition [1] 2.64% | activity change, negative = inhibition [2] -18.1% | activity, negative = inhibition [3] 3.3% | Potency [4] > 20.6 µM

CCc1cc(=O)oc2cc(C)c(CN3CCCC(C)C3)c(O)c12 (stereo not drawn)
inactive: activity change, negative = inhibition [1] 1.74% | activity change, negative = inhibition [2] -12.2% | activity, negative = inhibition [3] -15.7% | Potency [4] > 20.6 µM

CN(C)CCCN1C(=O)C(O)=C(C(=O)c2cc3ccccc3o2)C1c1ccccn1 (stereo not drawn)
inactive: activity change, negative = inhibition [1] 7.64% | activity change, negative = inhibition [2] 7.35% | activity, negative = inhibition [3] -0.93% | Potency [4] > 20.6 µM

CC1(C)CC(=O)C(C=NCCN2CCN(C(=O)C34CC5CC(CC(C5)C3)C4)CC2)=C(O)C1
inactive: activity change, negative = inhibition [1] -9.89% | activity change, negative = inhibition [2] 9.88% | activity, negative = inhibition [3] 7.24% | Potency [4] > 20.6 µM

CN(C)c1ccc(C=NCC2(O)CCOC(C)(C)C2)cc1 (stereo not drawn)
inactive: activity change, negative = inhibition [1] -0.248% | activity change, negative = inhibition [2] -9.77% | activity, negative = inhibition [3] 8.53% | Potency [4] > 20.6 µM

CCc1nc(NCC(C)C)c(C#N)c2c1COC(C)(C)C2
inactive: activity change, negative = inhibition [1] -11.6% | activity change, negative = inhibition [2] -0.964% | activity, negative = inhibition [3] 1.74% | Potency [4] > 20.6 µM

N#C/C(C(=O)NCc1ccco1)=C1/SC(Cc2ccc(F)cc2)C(=O)N1c1ccccc1 (stereo not drawn)
inactive: activity change, negative = inhibition [1] 1.52% | activity change, negative = inhibition [2] -9.67% | activity, negative = inhibition [3] -22.9% | Potency [4] > 20.6 µM

COc1ccc(C(=O)NCC(=O)n2nc(C)cc2C)cc1OC
inactive: activity change, negative = inhibition [1] 6.38% | activity change, negative = inhibition [2] -1.54% | activity, negative = inhibition [3] 16.4% | Potency [4] > 20.6 µM

c1csc(Cc2nn3c(-c4ccncc4)nnc3s2)c1
inactive: activity change, negative = inhibition [1] -25% | activity change, negative = inhibition [2] 5.73% | activity, negative = inhibition [3] -2.56% | Potency [4] > 20.6 µM

CC(NC(=O)Nc1nnc(C(F)(F)F)s1)(C(F)(F)F)C(F)(F)F
inactive: activity change, negative = inhibition [1] -3.33% | activity change, negative = inhibition [2] 0.893% | activity, negative = inhibition [3] 0.617% | Potency [4] > 20.6 µM

O=C1C(=O)N(CCN2CCOCC2)C(c2ccccn2)/C1=C(/O)c1ccc(F)cc1 (stereo not drawn)
inactive: activity change, negative = inhibition [1] 10.4% | activity change, negative = inhibition [2] 21.3% | activity, negative = inhibition [3] -1.73% | Potency [4] > 20.6 µM

CCOC(=O)N1CCN(C(=O)c2cn(CC)c3cc(N4CCN(C)CC4)c(F)cc3c2=O)CC1
inactive: activity change, negative = inhibition [1] 8.43% | activity change, negative = inhibition [2] 7.68% | activity, negative = inhibition [3] 0.507% | Potency [4] > 20.6 µM

COC(=O)C(NC(C)=O)(Nc1ccccc1)C(=O)OC
inactive: activity change, negative = inhibition [1] 2.11% | activity change, negative = inhibition [2] -1.66% | activity, negative = inhibition [3] 13.2% | Potency [4] > 20.6 µM

From PubChem BioAssay (NCATS)
